The values that follow come from PubChem BioAssay AID463173 (ICCB-Longwood Screening Facility, Harvard Medical School, 2010).

Each structure is given as a SMILES string. About 4,300 (8.3%) of roughly 52,000 compounds were called active. The sample holds actives, similar compounds and a random draw of the others, so the mix is not that of the screen. No stated cut-off is given here; in the data, active means survival mostly below about 52% (no sharp cut-off); inactive means mostly above about 56%.

The subject of the assay is DeltatarO mutant. As to the kind of experiment: growth inhibition of S. aureus wild type versus tarO mutant, primary screen, teichoic acid synthesis inhibitors, RN4220, OD600 (AID 463173). The following applies: OD600, 18 h, hits give low values, screened at 18.75 µg/mL (by protocol).
For the compound `COc1ccc(Cl)cc1NC(=O)COC(=O)CC(C)(C)CC1=NS(=O)(=O)c2ccccc2N1`, the survival is 70% (inactive).

For `Cc1ccc(-c2nnn(CCC(=O)NC(C)(C)C)n2)cc1`, the survival is 91% (inactive).

On to `Cc1cccc(NC(=O)c2cnc3sc(N4CCCC4)nn3c2=O)c1C`, for which the survival is 73% (inactive).

Take `O=C(CSc1nc(-c2ccccc2)[nH]c1-c1ccccc1)Nc1ccc2c(c1)OCO2`: the survival is 67% (inactive).

For `CCc1cccc(CC)c1NC(=O)Cc1csc(C)n1`, the survival is 42% (active).

As for `NC(=O)c1nc(-c2ccc(F)c(F)c2)nc2c1[nH]c(=O)n2-c1cccc(Cl)c1`, the survival is 86% (inactive).

For the compound `Cc1ccc(C(C(=O)NC2CCCCC2)N(C)Cc2ccccc2)cc1` (stereo not given), the survival was -3% (active).

For the compound `Cc1cccc(C(=O)NCc2nnc(SCC(=O)Nc3ccccc3F)n2-c2ccccc2)c1`, the survival was 72% (inactive).

As for `Cc1ccc(C)c(Nc2ncnc3onc(C)c23)c1`, the survival was 81% (inactive).

In the case of `CSc1nn(Cc2cccc(F)c2)c(N(C(C)=O)C(C)=O)c1S(=O)(=O)c1ccccc1`, the survival was 84% (inactive).

For `CCOC(=O)CSc1nc2sc3c(c2c(=O)n1-c1ccccc1)CC(C(C)C)OC3` (stereo not given), the survival is 96% (inactive).

With `Cc1nc2nc(NCc3cccc(Br)c3)[nH]n2c(=O)c1Cc1ccccc1`, the survival is 54% (inactive).

As for `COc1ccc(-c2nc(C)c(CCNS(=O)(=O)c3cc(C)c(C)cc3C)s2)cc1`, the survival is 72% (inactive).

As to `CCOc1cc(S(=O)(=O)NCCc2c(C)[nH]c3ccc(C)cc23)ccc1Br`, the survival was 92% (inactive).

For the compound `CC(Oc1ccc(F)cc1)C(=O)Nc1cc(-c2ccc(F)c(F)c2)no1` (stereo not given), the survival is 59% (inactive).

Regarding `Cc1cc(Nc2ccc(F)cc2)nc(-n2nc(C)cc2C)n1`, the survival was 70% (inactive).

`O=C1CN(C(=O)COc2ccc(Cl)cc2)C(c2ccc(F)cc2)c2cc(Cl)ccc2N1` (stereo not given): the survival is 45% (inactive).

Consider `COc1ccc2c(c1)c1c(c(=O)n(Cc3ccccc3)c(=O)n1CC(=O)Nc1c(C)cccc1C)n2C`, for which the survival is 72% (inactive).

Turning to `CCOc1cc2sc(N3CCC(C(=O)Nc4ccc(CC)cc4)CC3)nc2cc1Br`, the survival was 86% (inactive).

On to `Cc1ccc(Cl)cc1NC(=O)CCC(=O)N1CC(C)Sc2ccccc21` (stereo not given), for which the survival is 44% (active).

For `COc1cccc(C(=O)Nc2ccc(-c3nc4ccccc4s3)cc2Cl)c1`, the survival is 72% (inactive).

Regarding `CCc1ccc(NC(=O)C(CC)n2nnc(C(=O)OC)c2C(=O)OC)cc1` (stereo not given), the survival is -3% (active).

Regarding `COc1ccc(C2CC(=O)Nc3c2c(C)nn3-c2nncc(-c3ccc(C)cc3)n2)c(OC)c1OC` (stereo not given), the survival was 83% (inactive).

In the case of `CC1Oc2ccccc2N(CC(=O)NCC2CCCO2)C1=O` (stereo not given), the survival was 83% (inactive).

As to `COc1ccc(C)cc1NC(=O)C(Cc1ccccc1)NS(=O)(=O)c1cccs1` (stereo not given), the survival is 84% (inactive).

For the compound `CCOc1ccc(CN(C(=O)c2cc(=O)c3cc(Cl)ccc3o2)C2CCS(=O)(=O)C2)cc1` (stereo not given), the survival was 104% (inactive).

For `CC(=O)Nc1ccc(S(=O)(=O)Nc2cc(-c3cn4ccccc4n3)ccc2C)cc1`, the survival was 67% (inactive).

In the case of `Cc1ccc(C)c(N2CCN(S(=O)(=O)c3c(C)nc4sccn4c3=O)CC2)c1`, the survival is 92% (inactive).

For the compound `CCN(CC)CCCNC(=O)c1c(C)oc2ncn(CC(C)C)c(=O)c12`, the survival was 70% (inactive).

Regarding `Cc1ccc(NC(=O)CCNS(=O)(=O)c2cccs2)cc1F`, the survival was 63% (inactive).

Regarding `N#CC(C#N)=Cc1cn(-c2ccccc2)nc1-c1ccccc1`, the survival is 68% (inactive).

For `CCc1ccc2oc(C(=O)Nc3ccccc3OC)cc(=O)c2c1`, the survival was 49% (inactive).

`CC1CCC(N2CC(=O)N(C3CCCCC3)C(c3ccc(F)cc3)C2=O)CC1` (stereo not given): the survival is 82% (inactive).

Take `COc1ccc(-c2noc(CSc3nc4ccccc4[nH]3)n2)cc1`: the survival is 51% (inactive).

On to `CCOc1cccc(C(=O)Nc2nc3c(s2)CC(C(C)(C)C)CC3)c1` (stereo not given), for which the survival is 77% (inactive).

Regarding `COc1ccc(NC(=O)c2oc3ccccc3c2NC(=O)c2cc3ccccc3o2)c(OC)c1`, the survival is 72% (inactive).

Take `Cc1ccc(OCc2nc3ccccc3n2CCOc2ccc(Cl)cc2)cc1`: the survival is 15% (active).

With `CC(C)(C)c1ccc(-c2noc(CCC(=O)Nc3cccc(Cl)c3)n2)cc1`, the survival is 87% (inactive).

On to `COc1cccc(OCCn2c(-c3ccc(Br)cc3)nc3ccccc3c2=O)c1`, for which the survival was 82% (inactive).

Regarding `COc1cccc2cc(C(=O)NCCc3c(C)[nH]c4ccc(Br)cc34)c(=O)oc12`, the survival is 121% (inactive).

Turning to `CCOc1cccc(NC(=O)C2CC(=O)N(C)C(=Nc3cccc(OC)c3)S2)c1` (stereo not given), the survival is 82% (inactive).

With `CCN(CC)c1cc(C)c2cc(NC(=O)c3cc(OC)cc(OC)c3)ccc2n1`, the survival is 59% (inactive).

On to `CC(C)CCNC(=O)CCCn1c(=O)c2cccn2c2ccccc21`, for which the survival is 68% (inactive).

For the compound `Cc1ccc(-n2nc(C)c3nc(CCC(=O)Nc4cccc(F)c4)c(=O)n(C)c32)cc1`, the survival was -5% (active).

For the compound `Cc1ccc(-c2nc(CCNC(=O)C(=O)Nc3c(C)cccc3C)cs2)cc1`, the survival was 8% (active).

Consider `O=C(NCn1nc(-c2ccccc2)nc1-c1ccccc1)c1cccnc1`, for which the survival was 67% (inactive).

As for `COc1ccc(C(=O)Nc2ccc(N3CCOCC3)c(C(F)(F)F)c2)cc1OC`, the survival was 91% (inactive).

Consider `COC(=O)c1ccc(Nc2nc(-c3ccc(C)cc3)nc3ccccc23)cc1`, for which the survival was 9% (active).

`COc1ccc(CCCc2nnc(SCC(=O)Nc3cccc(F)c3C)o2)cc1`: the survival is 39% (active).

Take `COc1ccc(NC(=O)CSc2nc(-c3ccco3)cc(C(F)(F)F)n2)c(OC)c1`: the survival was 56% (inactive).

As to `Cc1cc(Nc2ccc(Cl)cc2)n2cnnc2n1`, the survival was 65% (inactive).

Take `Cc1ccc(C(=O)c2cn(Cc3ccccc3F)c3cc4c(cc3c2=O)OCCO4)cc1`: the survival was 82% (inactive).

With `Cc1cc2n(n1)C(c1ccccc1)Nc1ccccc1-2` (stereo not given), the survival is 93% (inactive).

Regarding `O=C(CN1C(=O)COc2ccc(S(=O)(=O)N3CCCCCC3)cc21)N1CCN(c2cccc(C(F)(F)F)c2)CC1`, the survival was 61% (active).

Consider `O=C(CNC(=O)c1ccc(Cl)cc1)OCc1cc(=O)n2nc(C3CC3)sc2n1`, for which the survival was 67% (inactive).

In the case of `O=C(NC1CCCC1)c1ccc2c(=O)n(Cc3ccccc3)c(SCc3cccc([N+](=O)[O-])c3)nc2c1`, the survival is 106% (inactive).

For `CCOC(=O)c1ccc(NC(=O)Cn2nc3c4ccccc4n(Cc4cccc(F)c4)cc-3c2=O)cc1`, the survival is 82% (inactive).

`O=C1CC(c2ccccc2)Cc2[nH]c(=O)c(-c3nc(-c4ccc(F)cc4)cs3)cc21` (stereo not given): the survival is 154% (inactive).

As for `O=C(CSc1nc2ccccc2o1)Nc1ccc(S(=O)(=O)NC2CCCC2)cc1`, the survival is 66% (inactive).

For the compound `O=C(NCCc1ccccc1)C1COc2ccccc2C1` (stereo not given), the survival was 37% (active).

For `Cc1cccc(CNC(=O)c2oc3c(c2C)-c2nn(Cc4cccc(Cl)c4)cc2CC3)c1`, the survival is 97% (inactive).

Take `Cc1cc(NC(=O)CCCn2c(C)c3cnn(-c4ccccc4)c(=O)c3c2C)ccc1Br`: the survival is 71% (inactive).

Turning to `COc1ccc(C2c3cccn3CCN2S(=O)(=O)c2ccc([N+](=O)[O-])cc2)cc1` (stereo not given), the survival is 69% (inactive).

With `CCOC(=O)c1cnc2ccc(OC(F)(F)F)cc2c1Nc1ccccc1C(=O)O`, the survival was 37% (active).

Turning to `CCCC12CN3CC(C)(CN(C1)C3c1ccc(OCc3ccccc3)cc1)C2=O` (stereo not given), the survival is 80% (inactive).

For `CCc1nnc(NC(=O)c2nc(SCc3cccc(C)c3)ncc2Cl)s1`, the survival was 5% (active).

Take `CCOC(=O)CN1CCOCCN(CC(=O)OCC)CCOCC1`: the survival was 64% (inactive).

`Cc1cccc(C)c1NC(=O)CN(C)S(=O)(=O)c1ccc2c(c1)n(C)c(=O)c(=O)n2C`: the survival is 89% (inactive).

On to `COc1ccccc1CCNC(=O)C1CCN(c2nnc(C)c3c(C)n(-c4ccc(C)cc4)nc23)CC1`, for which the survival is 85% (inactive).

For `Cc1cc(C)nc(SCC(=O)Nc2ccc(N3CCOCC3)cc2)n1`, the survival is 82% (inactive).

For the compound `CCCOc1ccc(C(=O)Nc2ccc3oc(-c4ccncc4)nc3c2)cc1`, the survival was 62% (inactive).

On to `COc1ccccc1Cn1cc(C(=O)c2ccc(Cl)cc2)c(=O)c2cc3c(cc21)OCCO3`, for which the survival was 83% (inactive).

In the case of `CCn1c(=NC(=O)c2ccc3c(c2)OCCO3)sc2c(C)ccc(OC)c21`, the survival is 120% (inactive).

In the case of `Nc1nn(-c2ccccc2)nc1C(=O)OCc1ccc(Cl)cc1`, the survival is 44% (active).

For the compound `CN(c1ccccc1)S(=O)(=O)c1nnc(NC(=O)c2cccs2)s1`, the survival is 43% (inactive).

In the case of `Cc1ccccc1-c1nc2cc(NC(=O)COc3ccc(F)cc3)ccc2o1`, the survival is 56% (inactive).

As for `CCOCCCNc1nc2cc(OC)c(OC)cc2c2nc(-c3ccccc3)nn12`, the survival is 44% (active).

Consider `CCN1c2ccccc2-c2nc(SCC(=O)NCc3ccc(Cl)cc3)ncc2S1(=O)=O`, for which the survival is 46% (active).

Turning to `Cc1cccc(Oc2nc3c(c(=O)n(C)c(=O)n3C)n2Cc2ccccc2)c1C`, the survival is 53% (inactive).

Turning to `Cc1ccc(NC(=O)C2=CC(c3cccs3)=NS(=O)(=O)N2C)cc1`, the survival is 83% (inactive).

Turning to `Cc1ccc(N2C(=O)C(CC(=O)Nc3ccc(F)cc3)N(Cc3ccc4c(c3)OCO4)C2=O)cc1` (stereo not given), the survival is 70% (inactive).

As for `Cc1ccc(C)c(CSc2cn(CCNC(=O)c3ccccc3F)c3ccccc23)c1`, the survival was 35% (active).

Take `O=C(c1ccc(F)cc1)n1nc(-c2ccccc2)nc1NCc1ccco1`: the survival was 18% (active).

On to `COc1ccccc1N1CCN(C(=O)c2ccco2)CC1`, for which the survival was 104% (inactive).

As for `COc1ccc(-c2cc3c(=O)n(CC(=O)Nc4ccccc4C(F)(F)F)ccn3n2)cc1OC`, the survival is 86% (inactive).

For `CCOC(=O)c1ccc(NC(=O)Cn2cc(C(=O)c3cccs3)c3ccccc32)cc1`, the survival was 62% (inactive).

With `Cc1ccc(CNCC(C)O)s1` (stereo not given), the survival is 73% (inactive).

As to `CN(C)S(=O)(=O)c1ccc(C(=O)NCCSc2c(-c3ccc(Br)cc3)[nH]c3ccccc23)cc1`, the survival is 74% (inactive).

Take `Cc1ccccc1Nc1nnc(-c2ccc(C)c(S(=O)(=O)N3CCOCC3)c2)c2ccccc12`: the survival was 85% (inactive).

`COc1ccc(C)cc1NC(=O)N(C(C)C)C1CCN(C(C)=O)CC1`: the survival was 75% (inactive).

Take `Cc1ccc(C(CC(=O)Nc2ccc(F)c(Cl)c2)N2Cc3ccccc3C2=O)cc1` (stereo not given): the survival is 88% (inactive).

For the compound `CCOCCCNC(=O)C1CCCN(Cc2nc(-c3ccc(CC)cc3)oc2C)C1` (stereo not given), the survival was 76% (inactive).

Consider `Cc1cccc(Cn2c(CNC(=O)c3ccccc3)nc3ccccc32)c1`, for which the survival was 64% (inactive).

Turning to `COCCCNc1nc2c(c(=O)[nH]c(=O)n2C)n1CC(O)COc1ccc(Cl)cc1` (stereo not given), the survival was 66% (inactive).

For `CC(C)CCNC(=O)Nc1ccc2c(c1)N(Cc1ccccc1)C(=O)c1ccccc1S2`, the survival was 79% (inactive).

With `COc1ccccc1Nc1nn2c(=O)c3ccc(C(=O)N4CCCCC4)cc3nc2s1`, the survival was 71% (inactive).

Regarding `CC(=O)O/N=C1/CC(C)(C)Cc2onc(C)c21`, the survival is 76% (inactive).

In the case of `Cc1cc(C)c(S(=O)(=O)NCC(c2ccco2)S(=O)(=O)c2ccccc2)c(C)c1` (stereo not given), the survival is 99% (inactive).

As for `CCOc1cc(C(=O)Nc2cccc3cccnc23)cc(OCC)c1OCC`, the survival was 10% (active).

Turning to `Cc1ccc(-c2onc(C)c2C)cc1S(=O)(=O)NCc1ccc(N(C)C)cc1`, the survival was -2% (active).
